Laboratory results: PubChem BioAssay AID1508622 (National Center for Advancing Translational Sciences (NCATS), 2021)
Active and inactive are the calls of the source. Where a call stands in place of a potency, no number is given. Calls come from the whole dose curve; as a rule, active = well fitted activation curve with a large enough effect; inconclusive = small, poorly fitted or top-dose-only effect; inactive = no such curve, though single readings can be large or run the other way.

Experiment: Confirmatory qHTS for Identification of Small Molecule Activators of Huntingtin-Antisense Promoter Activity
How it was run: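 2,500 luciferase reporter HEK293 cells/well; 24 h culture; cpds up to 57.5 uM final, PTC124 50 uM ctrl; 24 h, 37C; Dual-Glo FLuc reagent, 10 min RT; lum. Norm.: vehicle 0%, zero RLU -100%.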

| Compound | Potency |
| --- | --- |
| CCOc1cc(C(=O)Nc2ccc3oc(-c4ccc(CC)cc4)nc3c2)cc(OCC)c1OCC | inactive |
| CCN1C(=O)c2ccccc2Sc2ccc(NC(=O)Nc3cccc([N+](=O)[O-])c3C)cc21 | inactive |
| COc1ccc(Cl)cc1Nc1sc(C(=O)c2ccccc2)c(N)c1C(=O)Nc1ccccc1 | inactive |
| COc1ccc(Cn2c(SCc3ccc(C(=O)NC4CCCC4)cc3)nc3ccncc32)cc1 | inactive |
| Cn1cnc(S(=O)(=O)N2CCC(C(=O)Nc3ccc(OC(F)(F)F)cc3)CC2)c1 | inactive |
| Cn1c(SCc2ccc(F)cc2)nc2ccc(C(=O)NCc3ccc(F)cc3)cc21 | inactive |
| Cc1ccc(S(=O)(=O)N(CC(=O)NCCc2ccc(Cl)cc2)c2ccccc2C)cc1 | inactive |
| CCOc1ccc(C(=O)NCC(c2ccc3c(c2)OCO3)N2CCN(c3ccccc3F)CC2)cc1 (stereo not drawn) | inactive |
